Bioassay records deposited in PubChem by National Center for Advancing Translational Sciences (NCATS).
Sampled rows, rich in hits. Any-hit rate of the full collection: about 18%.
TDP1 cell CPT: growth inhibition of DT40 Tdp1-/-;hTDP1 cells with camptothecin (screen for TDP1 inhibitors). chicken DT40 Tdp1-/-;hTDP1 cells + 20 nM CPT, ATP luminescence, 48 h. Potency, µM (titrated, usually from 46.2 µM), for the others: at the top dose activity change, negative = growth inhibition, hits mostly inhibitors. 12% of 420,000 active; note: potency is the fitted concentration of half-maximal effect; % is set by controls: 0 for no effect and ±100 for the full control effect; nearly all actives have a fitted effect of over 55% in size
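Chicken DT40 Tdp1-/- cells stably complemented with human TDP1 were seeded at 400 cells/well in medium containing 20 nM camptothecin, exposed to pin-transferred compounds, and grown at 37 °C for at least 48 hr. Viability was read as ATP luminescence.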
HepG2 tox: kills HepG2 cells in TGF-b inhibitor counter-screen | 0.76% of 410,000 active | Potency, µM (highest dose often 46.1 µM), without a hit: at the top dose activity change, negative = cytotoxicity, most hits filed as cytotoxic | HepG2 CAGA-GFP viability, ATP luminescence, 18 h; note: potency is the fitted concentration of half-maximal effect
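HepG2 CAGA-GFP cells (1000/well, DMEM with 1% FBS) received compound, then TGF-beta at 500 pg/mL final, and were incubated 18 hours at 37 degrees C. Viability was read by CellTiter-Glo luminescence. Media-only wells were set as complete cell-killing and DMSO as no toxicity.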
TDP1 cell noCPT: qHTS for Inhibitors of human tyrosyl-DNA phosphodiesterase 1 (TDP1): qHTS in cells in absence of CPT; DT40 Tdp1-/- hTDP1 cells, no CPT, ATP luminescence, 48 h; Potency, µM (highest dose often 46.2 µM), for inactives: at the highest dose activity change, negative = growth inhibition, actives largely listed as inhibitors; 15% of 420,000 active; note: potency is the fitted concentration of half-maximal effect; % is set by controls: 0 for no effect and ±100 for the full control effect; nearly all actives have a fitted effect of over 55% in size
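DT40 Tdp1-/-;hTDP1 cells, no CPT (DMSO vehicle only), 400 cells/well; compounds pin-transferred; ≥48 hr, 37 °C; CellTiter-Glo 30 min RT dark, luminescence read.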
TDP1 block: blocks human tyrosyl-DNA phosphodiesterase 1. 0.28% of 350,000 active. recombinant TDP1, AlphaScreen DNA substrate cleavage. Potency, µM (titrated, usually from 130 µM), without a hit: at the top dose activity change, negative = inhibition, actives largely listed as inhibitors; note: potency is the fitted concentration of half-maximal effect; % is set by controls: 0 for no effect and ±100 for the full control effect; nearly all actives have a fitted effect of over 40% in size
Target sequence (Q9NUW8 whole entry, looked up): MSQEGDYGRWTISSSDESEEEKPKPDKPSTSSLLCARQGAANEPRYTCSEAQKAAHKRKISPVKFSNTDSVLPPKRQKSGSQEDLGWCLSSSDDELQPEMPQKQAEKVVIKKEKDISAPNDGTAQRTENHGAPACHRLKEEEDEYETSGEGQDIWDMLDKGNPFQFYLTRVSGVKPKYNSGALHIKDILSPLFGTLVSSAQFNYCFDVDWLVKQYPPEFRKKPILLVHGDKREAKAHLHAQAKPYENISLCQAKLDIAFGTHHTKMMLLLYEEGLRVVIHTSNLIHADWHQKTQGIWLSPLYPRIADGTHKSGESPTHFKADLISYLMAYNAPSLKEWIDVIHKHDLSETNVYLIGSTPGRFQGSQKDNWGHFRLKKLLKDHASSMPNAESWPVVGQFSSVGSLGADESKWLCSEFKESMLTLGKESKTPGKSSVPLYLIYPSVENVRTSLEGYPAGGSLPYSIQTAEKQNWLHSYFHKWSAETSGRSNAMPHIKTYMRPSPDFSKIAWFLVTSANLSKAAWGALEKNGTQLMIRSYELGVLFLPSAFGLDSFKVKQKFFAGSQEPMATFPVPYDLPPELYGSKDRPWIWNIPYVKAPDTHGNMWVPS
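Tdp1 1 nM final; 15 min RT w/ cpd; substrate 15 nM, 5 min; beads 10 ug/ml, 10 min; AlphaScreen read. Neg ctrl: no enzyme.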
IL-1B inflam inh: blocks inflammasome-driven IL-1 beta release. THP-1 LPS/ATP IL-1B secretion, AlphaLISA, 16 h; active compounds read low. activity change, % at 57.5 µM. 4.7% of 360,000 active. AID 743279; in the data active = activity change below about -50%; inconclusive = mostly about -30% to -49%; note: % is set by controls: 0 for no effect and ±100 for the full control effect
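THP-1 cells pretreated 1 hr with compounds (up to 57.5 uM final), then stimulated with LPS (250 ng/mL final) plus ATP (1.25 mM final); secreted IL-1B measured by AlphaLISA after 16 hr, decreased signal indicating inhibition.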
TGFb inhibitor: blocks TGF-b signaling | HepG2 CAGA-GFP TGF-b/SMAD3 reporter, GFP fluorescence, 18 h; TGF-beta stimulated, 500 pg/mL final | Potency, µM (series often up to 46.1 µM), for inactives: at the highest dose activity, negative = inhibition, most hits filed as inhibitors | 1.2% of 410,000 active; note: potency is the fitted concentration of half-maximal effect; % is set by controls: 0 for no effect and ±100 for the full control effect; nearly all actives have a fitted effect of over 65% in size
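Using HEPG2 CAGA-GFP reporter cells at 1000 cells/well, we pinned test compounds, stimulated with recombinant TGF-beta (500 pg/mL final) and measured total well GFP after 18 h.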
* = called active by the depositor; [ ] = another dose, or the depositor's remark. Unless noted, calls come from the whole dose curve; as a rule, active = well fitted curve in the direction sought with a large enough effect; inconclusive = small, poorly fitted or top-dose-only effect, or another doubt; inactive = no such curve, though single readings can be large; an effect the other way counts as inactive or inconclusive.

Results for Cc1ccc(C(=O)c2ccccc2C(=O)O)c(O)c1 ?
TDP1 cell CPT: -19.6%; HepG2 tox: -0.1%; TDP1 cell noCPT: -0.5%; TDP1 block: 3.7%; IL-1B inflam inh: 23.7; TGFb inhibitor: 5.7%

How did O=C(C1CCCN(S(=O)(=O)c2ccc(F)cc2)C1)N1CCCCCC1 (stereo unspecified) do in these assays?
TDP1 cell CPT: 11.6µM*; HepG2 tox: -9.0%; TDP1 cell noCPT: 8.2µM*; TDP1 block: 3.6%; IL-1B inflam inh: 11.2; TGFb inhibitor: -17.1%

How did COC(=O)c1ccccc1C[C@]1(C(=O)OC)C=C[C@H](C)[C@@H](c2ccccc2)N1C(=O)C(F)(F)F do in these assays?
TDP1 block: 3.7%

Results for Cn1ccc(C(=O)NCC2CCC3(CCN(Cc4ccc(F)cc4F)CC3)O2)n1 (stereo unspecified) ?
TDP1 cell CPT: -12.4%; TDP1 cell noCPT: -5.7%

What do the screens show for `Nc1nc2ccccc2n1Cc1ccc(Cl)c(Cl)c1`?
TDP1 cell CPT: inconclusive; HepG2 tox: -19.4%; TDP1 cell noCPT: inconclusive; IL-1B inflam inh: -91.7*; TGFb inhibitor: -10.0%

What do the screens show for `O=C1NC[C@H](c2ccccc2)OC(=O)[C@H](Cc2ccc(F)cc2)CC/C=C/C[C@H]1CC(=O)N(CCO)Cc1ccccc1`?
TDP1 cell CPT: 25.9µM*; TDP1 cell noCPT: inconclusive; TDP1 block: -0.7%; IL-1B inflam inh: inconclusive; TGFb inhibitor: inconclusive

How did CC(C)(C)NC(=O)COC(=O)c1ccc(NC(=O)CC#N)cc1 do in these assays?
TDP1 cell CPT: 1.46µM*; HepG2 tox: 6.1%; TDP1 cell noCPT: -5.2%; TDP1 block: 3.5%; IL-1B inflam inh: 41.0; TGFb inhibitor: 9.3%

How did Cc1ccc(Cc2nc3ccccc3n2C(CCc2ccccc2)c2nc3ccccc3[nH]2)cc1 (stereo unspecified) do in these assays?
TDP1 cell CPT: inconclusive; TDP1 cell noCPT: 18.4µM*; IL-1B inflam inh: -69.1*

What do the screens show for `CC(C)(C)c1nnc2sc(SCC(=O)c3cccs3)nn2c1=O`?
TDP1 cell CPT: inconclusive; HepG2 tox: -29.5%; TDP1 cell noCPT: 25.9µM*; TDP1 block: 3.9%; IL-1B inflam inh: -19.4; TGFb inhibitor: -29.3%

How did COc1cccc2c1cc1c(=O)n(CC(=O)NC3CC3)nc(C)n12 do in these assays?
TDP1 cell CPT: 7.6%; HepG2 tox: 1.3%; TDP1 cell noCPT: inconclusive; TDP1 block: -2.0%; TGFb inhibitor: 0.0%

What do the screens show for `Cc1cccc2cc(CN(Cc3ccccc3)C(=O)c3cccc(F)c3)c(Cl)nc12`?
TDP1 cell CPT: 29.1µM*; HepG2 tox: -17.9%; TDP1 cell noCPT: inconclusive; TDP1 block: -3.4%; IL-1B inflam inh: -7.9; TGFb inhibitor: -24.0%

What do the screens show for `O=C(NCCc1ccc(Cl)cc1)Nc1ccc(F)cc1`?
TDP1 cell CPT: inconclusive; HepG2 tox: 1.5%; TDP1 cell noCPT: inconclusive; TDP1 block: 0.0%; IL-1B inflam inh: -25.9; TGFb inhibitor: 1.0%

What do the screens show for `O=C(COC(=O)c1ccc(O)cc1)Nc1ccc2c(c1)OCO2`?
TDP1 cell CPT: inconclusive; HepG2 tox: 0.5%; TDP1 cell noCPT: 11.6µM*; TDP1 block: 0.2%; IL-1B inflam inh: 5.9; TGFb inhibitor: 5.1%

What do the screens show for `CCOc1cc(N2CCOCC2)c(OCC)cc1NC(=O)c1ccccc1`?
TDP1 cell CPT: 20.6µM*; HepG2 tox: -17.7%; TDP1 cell noCPT: 16.4µM*; TDP1 block: -1.6%; IL-1B inflam inh: -18.0; TGFb inhibitor: 7.5%

What do the screens show for `CCN(Cc1ccccc1)C(=O)C(=O)c1cn(CC(=O)N2CCCC2)c2ccccc12`?
TDP1 cell CPT: -15.2%; HepG2 tox: -3.1%; TDP1 cell noCPT: 13.3%; TDP1 block: 3.8%; IL-1B inflam inh: -6.6; TGFb inhibitor: 1.2%

What do the screens show for `Oc1ccc2ccccc2c1/C=N/c1nccs1`?
TDP1 cell CPT: -18.5%; HepG2 tox: -21.3%; TDP1 cell noCPT: -12.0%; TDP1 block: 7.7%; IL-1B inflam inh: 38.8; TGFb inhibitor: -13.8%

Results for COc1ccc(C2c3cc(OC)c(OC)cc3CCN2C(=O)c2ccccc2)cc1OC (stereo unspecified) ?
TDP1 cell CPT: inconclusive; HepG2 tox: 1.7%; TDP1 cell noCPT: 9.2µM*; IL-1B inflam inh: -9.8; TGFb inhibitor: 5.0%

Results for CN1CCN([C@H]2CS(=O)(=O)N[C@@H]2COCc2ccccc2)CC1 ?
TDP1 cell CPT: inconclusive; HepG2 tox: -6.4%; TDP1 cell noCPT: 4.3%; IL-1B inflam inh: 22.2; TGFb inhibitor: -26.4%

Results for Cc1ccc(S(=O)(=O)N2CCCCC2)cc1NC(=O)c1ccccn1 ?
TDP1 cell CPT: inconclusive; HepG2 tox: -18.2%; TDP1 cell noCPT: -29.9%; TDP1 block: 0.6%; IL-1B inflam inh: -5.7; TGFb inhibitor: -1.6%

How did COC(=O)c1ccc2nc(-c3ccc(C#N)cc3)c(Cc3cccc(Cl)c3)n2c1 do in these assays?
TDP1 cell CPT: 20.6µM*; TDP1 cell noCPT: 20.6µM*; IL-1B inflam inh: 0.0

How did COc1cccc(C(=O)N(C)CC2CCN(CCc3cccc(C(F)(F)F)c3)CC2)c1 do in these assays?
TDP1 cell CPT: inconclusive; HepG2 tox: -31.6%; TDP1 cell noCPT: inconclusive; IL-1B inflam inh: -9.8; TGFb inhibitor: inconclusive

Results for NC(=NCc1ccccc1)NC(=O)c1nc(Cl)c(N)nc1N ?
TDP1 cell CPT: 10.3µM*; HepG2 tox: -17.7%; TDP1 cell noCPT: 23.1µM*; TDP1 block: 10.9%[56.1 µM]; IL-1B inflam inh: -60.7*; TGFb inhibitor: -26.3%

What do the screens show for `C=Cc1ccc(Cn2c(=O)n(CCCOC)c(=O)c3sccc32)cc1`?
TDP1 cell CPT: inconclusive; HepG2 tox: 4.3%; TDP1 cell noCPT: inconclusive; IL-1B inflam inh: -88.0*; TGFb inhibitor: 2.5%

How did COc1ccc(S(=O)(=O)Cc2ccc(C(=O)NCCc3cc(OC)ccc3OC)o2)cc1 do in these assays?
TDP1 cell CPT: inconclusive; HepG2 tox: -35.9%; TDP1 cell noCPT: inconclusive; TDP1 block: 5.4%; IL-1B inflam inh: -11.4; TGFb inhibitor: -0.5%

What do the screens show for `COc1ccc(-c2noc(CSc3nnc(C)n3-c3ccc(F)cc3)n2)cc1`?
TDP1 cell CPT: inconclusive; HepG2 tox: -14.9%; TDP1 cell noCPT: -26.3%; TDP1 block: 0.0%; TGFb inhibitor: inconclusive
